The results in this text go back to PubChem BioAssay.

For assay [1], the target named is Cell division control protein 42 homolog (Homo sapiens) (UniProt P60953). In words: activated mutant Cdc42 GTP-binding inhibitors, dose response, biochemical, multiplex bead flow cytometry, Bodipy-FL-GTP (AID 1333;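 active = fitted half-maximal concentration within the tested dose range, moderate curve steepness, a statistically real signal drop, and little compound fluorescence or tag-binding interference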).
Sequence of Cell division control protein 42 homolog (Homo sapiens) (P60953 whole entry, looked up): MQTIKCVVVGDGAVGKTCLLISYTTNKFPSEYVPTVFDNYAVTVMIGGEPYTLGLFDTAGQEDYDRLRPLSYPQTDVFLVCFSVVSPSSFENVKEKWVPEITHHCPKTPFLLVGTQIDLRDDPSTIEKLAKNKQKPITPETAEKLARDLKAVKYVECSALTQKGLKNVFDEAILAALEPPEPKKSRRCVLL
For assay [2] the target is unchanged. In words: wildtype Cdc42 GTP-binding inhibitors, dose response, biochemical, multiplex bead flow cytometry, Bodipy-FL-GTP (AID 1334;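 active = fitted half-maximal concentration within the tested range, moderate curve steepness, significant signal drop, and little compound fluorescence or bead-linkage interference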). The note with it: bead-based flow cytometry, Bodipy-FL-GTP binding to GST-Cdc42; at 100 µM (top of the series) unless noted. A general note: Flow cytometry measures light scatter and fluorescence of single cells or particles in a stream.

For assay [3], the target named is GTPase HRas (Homo sapiens) (UniProt P01112). The experiment in a line: inhibitors of GTP binding to wildtype Ras, dose response, biochemical, multiplex bead flow cytometry (AID 1335;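 active = fitted half-maximal concentration within 10 nM to 100 µM, steepness 0.5 to 2, significant signal drop, low assay interference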). The note with it: bead-based flow cytometry, Bodipy-GTP binding to GST-Ras; at 100 µM (top of the series) unless noted.
Sequence of GTPase HRas (Homo sapiens) (P01112 whole entry, looked up): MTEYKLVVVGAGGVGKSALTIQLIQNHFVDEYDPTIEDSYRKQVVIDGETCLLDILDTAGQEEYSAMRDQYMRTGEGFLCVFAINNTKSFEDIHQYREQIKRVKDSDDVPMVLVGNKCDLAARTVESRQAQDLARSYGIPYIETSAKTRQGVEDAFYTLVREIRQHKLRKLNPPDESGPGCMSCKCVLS
Assay [4] relates to Ras-related protein Rab-7a (dog), GTP binding. The experiment in a line: Rab7 GTP binding inhibitors, potency, dose response, biochemical, wildtype, multiplex bead flow cytometry (AID 1336).
In assay [5] the target is GTPase HRas (Homo sapiens) (UniProt P01112). In words: activated Ras mutant GTP binding inhibitors, dose response, biochemical, multiplex bead flow cytometry (AID 1341;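 active = dose-response curve with midpoint inside the tested range, moderate steepness, significant amplitude and little compound fluorescence or bead-attachment interference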;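 note: GST-tagged constitutively activated Ras mutant immobilized on beads and multiplexed with other GTPases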).
The target of assay [6] is Ras-related C3 botulinum toxin substrate 1 (Homo sapiens) (UniProt P63000). The experiment in a line: wildtype Rac1 GTP binding inhibitors, dose response, biochemical, multiplex bead flow cytometry (AID 1340;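 active = dose curve with midpoint inside tested range, moderate steepness, plateau gap beyond fit error, low compound glow and bead-link interference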). The note with it: GST-Rac1 beads, Bodipy-FL-GTP binding; at 100 µM (top of the series) unless noted.

The structures appear in SMILES notation. For some assays here: Entries with a potency or affinity are not part of this list. Active and inactive are the calls of the source. Unless noted, the rule behind the calls is not given here.

For the molecule `O=C(COc1ncnc2cc([N+](=O)[O-])ccc12)NCCc1ccc(Cl)cc1`, the outcome in assay [1], in assay [4] and in assay [5] was inactive. The fluorescence, percent of control (lower = inhibition) in assay [2] was found to be 36.6%. For the same molecule, in assay [3], the GTP binding, percent of control came out at 78.8%.

`Cc1cc(C(=O)Oc2ccccc2C(=O)O)c(C)o1`: the outcome in assay [1] and in assay [5] was inactive. The molecule further came in with a fluorescence, percent of control (lower = inhibition) in assay [2] of 61.1%.

As for `O=C(NCc1ccc2c(c1)OCO2)c1ccc(CSCc2cccc(Cl)c2)o1`, the fluorescence, percent of control (lower = inhibition) in assay [2] was 31%. The same molecule yielded a GTP binding, percent of control in assay [3] of 76.4%. In addition, the molecule was called inactive in assay [4] and in assay [5]. The GTP binding signal, raw median fluorescence (lower = inhibition) (MCF (arbitrary fluorescence units)) in assay [6] was 266.

Regarding `O=C(O)CCN1C(=O)/C(=C/c2ccc(-c3nc4ccccc4s3)o2)SC1=S`, the call in assay [1], in assay [4] and in assay [5] was inactive. In assay [2], this molecule gave a fluorescence, percent of control (lower = inhibition) of 32.8%. Further, the GTP binding, percent of control in assay [3] was found to be 53.9%.

Take `Cc1cc(NC(=O)CSc2nc(-c3ccccc3)c(C#N)c(=O)[nH]2)no1`: the result in assay [1] and in assay [4] was inactive. This molecule also came in with a fluorescence, percent of control (lower = inhibition) in assay [2] of 45.4%.

Turning to `O=C(O)/C=C/c1cn(Cc2ccccc2)nc1-c1ccc(Cl)cc1`, the molecule was called inactive in assay [1], in assay [4] and in assay [5]. This molecule yielded a fluorescence, percent of control (lower = inhibition) in assay [2] of 34.9%. Further, in assay [3], the GTP binding, percent of control is 84.9%.

On to `CCC(C(=O)NC1CCCC1)N(C(=O)Cn1nnc(-c2ccc(C)o2)n1)c1cnc2ccccc2c1` (stereo unspecified), for which the result in assay [1], in assay [4] and in assay [5] was inactive. This molecule also returned a GTP binding, percent of control in assay [3] of 60.1%. Besides, in assay [6], the GTP binding signal, raw median fluorescence (lower = inhibition) (MCF (arbitrary fluorescence units)) worked out at 194.

Turning to `O=C(Nc1ccccc1)C1=C(c2ccccc2)S(=O)(=O)CCS1(=O)=O`, the fluorescence, percent of control (lower = inhibition) in assay [2] turned out to be 21.5%. The same molecule had a GTP binding, percent of control in assay [3] of 72.8%. Further, the call in assay [4] and in assay [5] was inactive. The GTP binding signal, raw median fluorescence (lower = inhibition) (MCF (arbitrary fluorescence units)) in assay [6] turned out to be 217.

Molecule `Cc1ccc(C)c(OCCn2cc(C(=O)O)c3ccccc32)c1` gave a fluorescence, percent of control (lower = inhibition) in assay [2] of 47.5%. This molecule came in with a GTP binding, percent of control in assay [3] of 91.6%. The call in assay [4] and in assay [5] was inactive. The GTP binding signal, raw median fluorescence (lower = inhibition) (MCF (arbitrary fluorescence units)) in assay [6] stood at 304.

In the case of `S=C(Nc1ccc(Oc2ccccc2)cc1)NC1CCCCC1`, the result in assay [1], in assay [4] and in assay [5] was inactive. In addition, the GTP binding, percent of control in assay [3] came out at 62.2%. Besides, in assay [6], the GTP binding signal, raw median fluorescence (lower = inhibition) (MCF (arbitrary fluorescence units)) was 205.

In the case of `O=C(C#CC1CCCCC1)c1ccc([N+](=O)[O-])cc1`, in assay [2], the fluorescence, percent of control (lower = inhibition) was found to be 33%. In assay [3], this molecule yielded a GTP binding, percent of control of 177%. For the same molecule, the molecule was called inactive in assay [4] and in assay [5]. For the same molecule, the GTP binding signal, raw median fluorescence (lower = inhibition) (MCF (arbitrary fluorescence units)) in assay [6] was 45.6.

In the case of `NC(N)=NS(=O)(=O)c1ccc(NC(=S)NC(=O)c2ccc3c(c2)OCO3)cc1`, the molecule was classed as inactive in assay [1], in assay [4] and in assay [5]. The same molecule displayed a fluorescence, percent of control (lower = inhibition) in assay [2] of 44.3%. For the same molecule, the GTP binding, percent of control in assay [3] is 97.7%.

Regarding `CCOC(=O)c1c(NC(=O)C(=O)N/N=C/c2ccc(O)c(OC)c2)sc2c1CCCCC2`, the molecule was called inactive in assay [1], in assay [4] and in assay [5]. Further, the GTP binding, percent of control in assay [3] stood at 64.6%. Further, in assay [6], the GTP binding signal, raw median fluorescence (lower = inhibition) (MCF (arbitrary fluorescence units)) stood at 184.

Regarding `COCCn1c(=S)[nH]c2cc(C(=O)N3CCc4ccccc4C3)ccc2c1=O`, the outcome in assay [1], in assay [4] and in assay [5] was inactive. Further, in assay [2], the fluorescence, percent of control (lower = inhibition) turned out to be 35.6%. In assay [3], the GTP binding, percent of control stood at 83.9%.

`O=C(O)c1ccccc1Oc1ccccc1`: the molecule was called inactive in assay [1] and in assay [5]. The fluorescence, percent of control (lower = inhibition) in assay [2] came out at 83.7%. For the same molecule, in assay [3], the GTP binding, percent of control was determined as 100%. Further, the GTP binding signal, raw median fluorescence (lower = inhibition) (MCF (arbitrary fluorescence units)) in assay [6] was 65.

With `CC(C)Oc1ccc(/C=N/NC(=O)c2ccc(N(Cc3ccccc3)S(C)(=O)=O)cc2)cc1`, the result in assay [1], in assay [4] and in assay [5] was inactive. In assay [2], the fluorescence, percent of control (lower = inhibition) was determined as 43.8%. In assay [3], this molecule registered a GTP binding, percent of control of 57.5%.

Take `O=C1/C(=C\c2cccnc2)Sc2ccccc21`: the result in assay [1], in assay [4] and in assay [5] was inactive. In assay [2], this molecule displayed a fluorescence, percent of control (lower = inhibition) of 29.1%. This molecule showed a GTP binding, percent of control in assay [3] of 62.4%.

As for `COc1cc(SC#N)ccc1N=Cc1c(C)[nH]n(-c2ccc(C)c(C)c2)c1=O`, the call in assay [1], in assay [4] and in assay [5] was inactive. In addition, in assay [2], the fluorescence, percent of control (lower = inhibition) stood at 44.7%. The GTP binding, percent of control in assay [3] worked out at 83%.
